# FXIa inh mix – FXIa protease inhibitors in compound pools, primary screen, biochemical, 10-compound mixtures | purified FXIa, fluorogenic substrate, pooled mixtures | inhibition, % at 5 µM | actives 0.19% (n = 62,000) | AID 680, 2007;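 further: each value is inhibition by a whole ten-compound pool holding the compound; 0% = enzyme with no mixture and 100% = wells lacking enzyme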
# FXIIa mix inh – human factor XIIa inhibitors, primary screen, biochemical, pooled compound mixtures, fluorogenic substrate | purified FXIIa | inhibition, % at 5 µM | actives 0.2% (n = 62,000) | AID 684, 2007;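 further: 0% = enzyme without compound and 100% = no enzyme blank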
# C1s inh – complement C1s protease inhibitors, primary screen, biochemical, 10-compound mixtures. purified C1s, fluorogenic AMC substrate, pooled mixtures. actives 0.16% (n = 62,000). mean inhibition % of two 10-compound mixtures (hits give high values), % at 5 µM (by protocol). Complement C1s subcomponent (Homo sapiens), P09871;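 active means inhibition above 20% in each of the two 10-compound mixture wells holding the compound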;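 further: 0% = enzyme wells lacking compound mixture and 100% = no-enzyme blank wells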
# Target sequence (P09871 16-437 limits assumed): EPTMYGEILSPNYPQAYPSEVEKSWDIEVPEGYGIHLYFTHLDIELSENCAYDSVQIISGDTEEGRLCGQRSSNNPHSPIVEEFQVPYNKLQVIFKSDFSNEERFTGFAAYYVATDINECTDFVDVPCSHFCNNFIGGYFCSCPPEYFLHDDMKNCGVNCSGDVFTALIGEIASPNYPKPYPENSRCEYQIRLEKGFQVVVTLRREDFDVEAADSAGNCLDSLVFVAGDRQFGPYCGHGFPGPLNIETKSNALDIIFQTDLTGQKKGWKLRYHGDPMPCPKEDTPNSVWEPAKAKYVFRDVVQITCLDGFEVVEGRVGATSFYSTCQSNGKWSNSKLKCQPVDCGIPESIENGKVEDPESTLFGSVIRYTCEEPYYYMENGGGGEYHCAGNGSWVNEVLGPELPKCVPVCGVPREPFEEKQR
# Target sequence (P09871 438-688 limits assumed): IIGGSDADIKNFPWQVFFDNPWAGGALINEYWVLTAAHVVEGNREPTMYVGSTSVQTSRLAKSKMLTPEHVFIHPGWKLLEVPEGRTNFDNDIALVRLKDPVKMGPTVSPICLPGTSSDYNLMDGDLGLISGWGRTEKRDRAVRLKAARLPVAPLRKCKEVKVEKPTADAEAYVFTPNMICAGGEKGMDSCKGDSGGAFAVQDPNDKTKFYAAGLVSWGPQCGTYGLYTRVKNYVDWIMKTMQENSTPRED
# Cathepsin G inh – human cathepsin G inhibitors, primary screen, biochemical, pooled compound mixtures, AMC fluorescence. purified enzyme, AMC-tetrapeptide fluorescence. inhibition, % at 5 µM (by protocol). actives 0.2% (n = 62,000). AID 581, 2007;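 active means inhibition above 20% in each of the two mixture wells holding the compound; inactive means inhibition of 20% or less in either well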;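 further: 0% = enzyme control without mixture and 100% = blank lacking enzyme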
# HePTP inh – inhibitors of human HePTP phosphatase, primary screen, biochemical, absorbance, leukemia target; Tyrosine-protein phosphatase non-receptor type 7 (Homo sapiens), P35236; recombinant HePTP phosphatase activity, OD absorbance; inhibition, % at 20 µM; actives 0.64% (n = 110,000); AID 521, 2006; in the data active means inhibition above about 50%;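 further: plate controls were vehicle for no effect and reference inhibitor for full effect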
# BAP1 inh – inhibitors of BAP1 deubiquitinase, primary screen, biochemical, Ub-AMC fluorescence, kinetic; recombinant BAP1, Ub-AMC hydrolysis fluorescence kinetic; hits give low values; calls only at 20 µM; Ubiquitin carboxyl-terminal hydrolase BAP1 (Homo sapiens), Q92560; actives 0.48% (n = 72,000);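 active means activity remaining at or below 50% of control, provided the compound also passes the data quality filters; inactive means the rest, including low values that fail the filters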;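 further: 100% = DMSO wells rate and 0% = substrate alone blank rate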
# The depositor's hits bear a star; i = inactive; · = no result given; + = active, no number. Compounds with a hit are over-represented: about 1.1% of the library has one in this group of screens. Unless noted, no stated cut-off is given here; in the data, active means inhibition above about 20% (passing the limit was not always enough); inactive means the rest.
SMILES,FXIa inh mix,FXIIa mix inh,C1s inh,Cathepsin G inh,HePTP inh,BAP1 inh
O=C1CC2c3ccccc3C1C1C(=O)N(c3ccccc3)C(=O)C21 (stereo not drawn),·,·,·,·,103*,·
O=C(/C=C/Nc1cccc(O)c1)c1ccc(Br)cc1,·,·,·,·,-2,·
Cc1ccc2c(c1)C1C=CCC1C(C(=O)O)N2 (stereo not drawn),1,-3,-4,-4,102*,i
CCNC(=O)CN(CCc1ccccc1)S(C)(=O)=O,5,7,-17,8,6,i
CCC/C(O)=C1/C(=O)CC(C)(C)CC1=NCCCCCCN=C1CC(C)(C)CC(=O)/C1=C(/O)CCC,·,·,·,·,-4,·
COc1cccc(/C=C2\SC(N3CCOCC3)=NC2=O)c1O,·,·,·,·,6,·
O=C(/C=C/c1ccc(Cl)cc1Cl)Nc1nn[nH]n1,·,·,·,·,87*,·
CCn1c(SC)nnc1-c1sc2cc(Cl)ccc2c1Cl,18,42*,15,10,8,i
O=C(O)C1CC(O)CN1C(=O)Oc1ccccc1 (stereo not drawn),·,·,·,·,105*,·
O=C(NC(=S)NNc1nc(-c2ccccc2)cs1)c1cc2ccccc2oc1=O,·,·,·,·,99*,·
O=C(/C=C/c1ccc(-c2cc(Cl)ccc2Cl)o1)c1ccco1,·,·,·,·,60*,·
Cc1cccc(NCC(=O)N/N=C\c2c(Br)cc(Br)c(O)c2Br)c1,·,·,·,·,8,·
O=C(/C=C/c1ccco1)Nc1ccccc1[N+](=O)[O-],·,·,·,·,84*,·
Cc1cc(I)c2c(c1)C1C=CCC1C(C(=O)O)N2 (stereo not drawn),·,·,·,·,102*,·
O=[N+]([O-])c1cc(Cl)ccc1NCCNS(=O)(=O)c1ccc(Cl)cc1,·,·,·,·,-1,·
C1CN(CC23CC4CCC(CC(C4)C2)C3)CCO1,·,·,·,·,8,·
CCn1c(SCC(=O)N2CCCc3ccccc32)nnc1-c1cccs1,9,-17,0,3,11,i
CC(=O)Nc1ccc(NS(=O)(=O)c2cccc3c2C(=O)c2ccccc2C3=O)cc1,·,·,·,·,102*,·
CC(=O)NC1=NC(=O)/C(=C\c2ccc(-c3ccc(C(=O)O)cc3)o2)S1,·,·,·,·,104*,·
O=C1OC(c2ccc(Oc3ccccc3)cc2)=C/C1=C/c1ccco1,·,·,·,·,101*,·
Cc1nn(CC(=O)Nc2ccc(C(=O)N3CCCC3)cc2)c(=O)c2ccccc12,1,-40,1,-4,0,i
O=C(COC(=O)C1CCCN1C(=O)Oc1ccccc1)c1ccccc1 (stereo not drawn),·,·,·,·,-10,·
Cc1sc(NC(=O)NC2CCCCC2)nc1-c1ccccc1,·,·,·,·,-4,·
O=C(CCCN1C(=O)/C(=C/c2ccc(F)cc2)SC1=S)Nc1cccc(C(=O)O)c1,·,·,·,·,-10,·
CC1(C)Oc2ccc3ccc(=O)oc3c2C(N2CCCCC2)C1O (stereo not drawn),4,20*,11,12,0,i
SMILES,FXIa inh mix,FXIIa mix inh,C1s inh,Cathepsin G inh,HePTP inh,BAP1 inh
CC(=O)c1ccc(N2C(=O)CC(S/C(N)=N/N=C(\C)c3cccs3)C2=O)cc1 (stereo not drawn),·,·,·,·,4,·
Cc1occc1C(=O)Nc1cccc(Cl)c1,·,·,·,·,-7,·
CCN(CC)c1ccc(N2C(=O)/C(=C/c3ccc(C(=O)OC)cc3)SC2=S)cc1,·,·,·,·,7,·
CCn1c(SCC(=O)N2CCOCC2)nnc1-c1cccs1,21*,-4,-1,2,8,i
C=CCNC(=O)c1ccc(Cl)cc1Cl,25*,-21,14,14,8,i
OCc1nc2ccccc2n1/N=C/c1ccccc1,·,·,·,·,-25,·
Cn1c(=O)n(C)c2cc(C(N)=O)ccc21,2,32*,16,14,7,i
COC(=O)C1=C(C)N(Cc2cccnc2)C(=O)/C1=C\c1cccc(OC)c1O,·,·,·,·,1,·
COc1cc(/C=c2\sc3nc4ccccc4n3c2=O)cc(I)c1OCC(=O)O,·,·,·,·,75*,·
COc1cc([N+](=O)[O-])cc(/C=N/NC(=O)COc2c(Br)cc(Br)cc2Br)c1O,·,·,·,·,79*,·
COC(=O)c1ccccc1NC(=O)c1cc2sccc2n1C,-3,3,-5,31*,2,·
O=S1(=O)CCC(NC(=S)N/N=C/c2ccc(-c3ccc(Cl)cc3Cl)o2)C1 (stereo not drawn),·,·,·,·,2,·

# Assay outcomes from PubChem BioAssay.
